The values below come from article PMC7862700, “An all-to-all approach to the identification of sequence-specific readers for epigenetic DNA modifications on cytosine”.

Holding throughout (experiment): DAPPL (digital affinity profiling via proximity ligation, sequencing); 10 mM Tris-HCl pH 7.5, 50 mM NaCl, 1 mM DTT, 4% glycerol, room temperature, 30 min; GST-TFs on glutathione beads, 16-mer random dsDNA library, 0.1% formaldehyde crosslink after washing; high values mean tight binding
One test deals with HSF1 (Homo sapiens, UniProt Q00613 1-529). Conditions: protein: recombinant; tags: N-terminal GST; chain copies: 3; dsDNA, one strand shown. An outline of the steps:
(§1)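 A tag-only sample was pooled with DNA-barcoded human transcription factors that had been expressed in yeast as GST fusions and captured on glutathione beads. The pools were incubated for 30 min at room temperature with 200 nmole of a random double-stranded 16-mer DNA library in Tris/NaCl/DTT/glycerol buffer, then washed, crosslinked with 0.1% formaldehyde, proximity-ligated (BsaI/T4 ligase, 1 h, 37 °C), PCR-amplified and sequenced on an Illumina NextSeq500. Binding signal is each hexamer's read frequency for a factor divided by its frequency for the tag-only sample.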

A further test concerns the target T1, ETV2 (Homo sapiens, UniProt O00321 1-342).
T1 sequence: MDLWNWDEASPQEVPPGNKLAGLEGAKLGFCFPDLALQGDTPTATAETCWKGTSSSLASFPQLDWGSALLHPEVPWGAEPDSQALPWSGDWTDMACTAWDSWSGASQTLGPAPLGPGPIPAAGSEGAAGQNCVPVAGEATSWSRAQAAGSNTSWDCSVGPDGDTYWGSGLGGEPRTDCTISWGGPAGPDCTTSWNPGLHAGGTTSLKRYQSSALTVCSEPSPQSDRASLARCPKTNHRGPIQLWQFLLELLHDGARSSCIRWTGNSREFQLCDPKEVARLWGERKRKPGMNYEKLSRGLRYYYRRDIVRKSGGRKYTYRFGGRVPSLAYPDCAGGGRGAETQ
Conditions: protein: recombinant; tags: N-terminal GST; dsDNA, one strand shown. An outline of the steps:
as §1

The next test deals with CRX (Homo sapiens, UniProt O43186 1-299). Particulars: protein: recombinant; tags: N-terminal GST; dsDNA, one strand shown. An outline of the steps: as §1
The target of another test is T2, ELK1 (Homo sapiens, UniProt P19419 1-428).
T2 sequence: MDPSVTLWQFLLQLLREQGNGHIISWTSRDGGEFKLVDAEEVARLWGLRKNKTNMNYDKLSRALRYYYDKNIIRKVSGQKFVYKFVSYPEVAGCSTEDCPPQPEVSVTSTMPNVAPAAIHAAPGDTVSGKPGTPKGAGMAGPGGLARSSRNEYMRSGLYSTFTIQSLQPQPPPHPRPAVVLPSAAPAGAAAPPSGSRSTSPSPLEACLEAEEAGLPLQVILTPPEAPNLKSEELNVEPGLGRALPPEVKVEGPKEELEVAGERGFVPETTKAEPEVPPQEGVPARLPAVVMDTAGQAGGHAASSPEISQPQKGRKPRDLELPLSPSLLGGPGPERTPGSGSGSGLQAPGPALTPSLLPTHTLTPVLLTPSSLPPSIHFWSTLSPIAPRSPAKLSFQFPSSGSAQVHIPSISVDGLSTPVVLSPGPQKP
Conditions: protein: recombinant; tags: N-terminal GST; dsDNA, one strand shown. An outline of the steps: as §1

The target in a further test is T3, GABPA (Homo sapiens, UniProt Q06546 1-454).
T3 sequence: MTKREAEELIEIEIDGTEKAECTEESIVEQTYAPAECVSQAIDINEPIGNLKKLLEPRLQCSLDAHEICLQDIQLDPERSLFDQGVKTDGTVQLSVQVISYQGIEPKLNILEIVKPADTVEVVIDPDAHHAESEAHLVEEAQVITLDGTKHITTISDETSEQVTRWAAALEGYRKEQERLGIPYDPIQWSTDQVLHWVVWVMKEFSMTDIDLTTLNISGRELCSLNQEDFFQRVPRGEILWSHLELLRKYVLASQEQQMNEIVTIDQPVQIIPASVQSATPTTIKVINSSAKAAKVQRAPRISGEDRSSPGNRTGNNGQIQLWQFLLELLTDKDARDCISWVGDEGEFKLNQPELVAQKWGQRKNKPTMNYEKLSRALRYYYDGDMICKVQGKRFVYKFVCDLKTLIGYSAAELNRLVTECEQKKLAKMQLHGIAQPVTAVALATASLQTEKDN
Particulars: protein: recombinant; tags: N-terminal GST; dsDNA, one strand shown. In short, it runs like this:
as §1

The target in another test is T4, ETV3L (Homo sapiens, UniProt Q6ZN32 1-361).
T4 sequence: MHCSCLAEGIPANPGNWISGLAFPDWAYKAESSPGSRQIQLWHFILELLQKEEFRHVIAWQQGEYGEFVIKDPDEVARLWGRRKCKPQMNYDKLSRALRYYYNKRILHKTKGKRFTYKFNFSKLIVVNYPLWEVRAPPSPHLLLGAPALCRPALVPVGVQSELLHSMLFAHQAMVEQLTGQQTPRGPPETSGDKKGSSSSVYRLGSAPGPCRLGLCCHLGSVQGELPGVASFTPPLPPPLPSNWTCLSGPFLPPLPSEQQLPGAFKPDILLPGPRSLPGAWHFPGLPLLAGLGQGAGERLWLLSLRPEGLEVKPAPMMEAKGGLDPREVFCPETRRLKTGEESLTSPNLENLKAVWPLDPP
Conditions: protein: recombinant; tags: N-terminal GST; dsDNA, one strand shown. An outline of the steps:
as §1

The target in another test is T5, EHF (Homo sapiens, UniProt Q9NZC4 1-300).
T5 sequence: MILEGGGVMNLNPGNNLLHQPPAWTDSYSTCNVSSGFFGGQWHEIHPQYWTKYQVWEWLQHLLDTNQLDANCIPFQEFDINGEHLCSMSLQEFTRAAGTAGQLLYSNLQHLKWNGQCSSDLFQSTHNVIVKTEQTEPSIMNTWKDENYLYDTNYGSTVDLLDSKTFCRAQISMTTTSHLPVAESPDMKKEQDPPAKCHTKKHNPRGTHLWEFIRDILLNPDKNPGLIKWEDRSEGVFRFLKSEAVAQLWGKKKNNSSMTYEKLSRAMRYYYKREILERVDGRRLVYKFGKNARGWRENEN
Conditions: protein: recombinant; tags: N-terminal GST; dsDNA, one strand shown. In short, it runs like this:
as §1

The next test addresses SPI1 (Homo sapiens, UniProt P17947 1-270). Particulars: protein: recombinant; tags: N-terminal GST; dsDNA, one strand shown. An outline of the steps: as §1
For another test, the target named is T6, ELK3 (Homo sapiens, UniProt P41970 1-407).
T6 sequence: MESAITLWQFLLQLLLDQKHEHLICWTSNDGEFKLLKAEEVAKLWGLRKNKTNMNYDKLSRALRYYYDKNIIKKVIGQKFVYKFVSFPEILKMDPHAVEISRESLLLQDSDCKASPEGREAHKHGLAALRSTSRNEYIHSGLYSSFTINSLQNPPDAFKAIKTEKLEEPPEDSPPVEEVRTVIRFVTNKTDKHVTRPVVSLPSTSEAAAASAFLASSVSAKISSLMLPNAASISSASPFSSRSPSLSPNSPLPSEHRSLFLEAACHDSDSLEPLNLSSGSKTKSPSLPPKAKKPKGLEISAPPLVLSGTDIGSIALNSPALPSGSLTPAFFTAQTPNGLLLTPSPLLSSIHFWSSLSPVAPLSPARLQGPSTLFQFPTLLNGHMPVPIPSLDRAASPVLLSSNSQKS
Conditions: protein: recombinant; tags: N-terminal GST; dsDNA, one strand shown. An outline of the steps:
as §1

A further test has as its target T7, ELF3 (Homo sapiens, UniProt P78545 1-371).
T7 sequence: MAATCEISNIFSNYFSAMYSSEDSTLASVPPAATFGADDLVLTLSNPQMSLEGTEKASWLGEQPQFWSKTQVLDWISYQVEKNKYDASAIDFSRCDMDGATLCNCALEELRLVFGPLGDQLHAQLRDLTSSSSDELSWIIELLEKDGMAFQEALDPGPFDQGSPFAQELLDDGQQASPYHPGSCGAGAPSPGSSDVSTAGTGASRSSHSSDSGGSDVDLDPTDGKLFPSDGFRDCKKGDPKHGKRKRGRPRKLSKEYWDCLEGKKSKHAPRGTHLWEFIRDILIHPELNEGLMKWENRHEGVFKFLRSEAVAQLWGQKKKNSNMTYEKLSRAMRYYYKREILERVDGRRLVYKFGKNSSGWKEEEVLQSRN
Particulars: protein: recombinant; tags: N-terminal GST; dsDNA, one strand shown. In short, it runs like this:
as §1

For another test, the target named is T8, ERF (Homo sapiens, UniProt P50548 1-548).
T8 sequence: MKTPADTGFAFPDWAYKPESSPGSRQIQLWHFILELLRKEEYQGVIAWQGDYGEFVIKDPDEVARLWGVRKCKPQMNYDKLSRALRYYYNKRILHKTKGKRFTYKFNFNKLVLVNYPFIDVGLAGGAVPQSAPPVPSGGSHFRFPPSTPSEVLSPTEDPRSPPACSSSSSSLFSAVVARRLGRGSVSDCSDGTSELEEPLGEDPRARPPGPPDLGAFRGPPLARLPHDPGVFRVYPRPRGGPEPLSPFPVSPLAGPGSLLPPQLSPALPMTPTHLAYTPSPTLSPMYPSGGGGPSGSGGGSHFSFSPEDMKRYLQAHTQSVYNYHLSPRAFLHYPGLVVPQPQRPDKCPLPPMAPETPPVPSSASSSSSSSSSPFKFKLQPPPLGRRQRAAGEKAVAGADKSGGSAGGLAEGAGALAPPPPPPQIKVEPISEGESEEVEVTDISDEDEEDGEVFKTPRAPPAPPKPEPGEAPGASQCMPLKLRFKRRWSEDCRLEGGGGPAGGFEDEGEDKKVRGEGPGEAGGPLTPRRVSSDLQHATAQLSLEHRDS
Particulars: protein: recombinant; tags: N-terminal GST; dsDNA, one strand shown. An outline of the steps:
as §1

The target of a further test is T9, ETV7 (Homo sapiens, UniProt Q9Y603 1-341).
T9 sequence: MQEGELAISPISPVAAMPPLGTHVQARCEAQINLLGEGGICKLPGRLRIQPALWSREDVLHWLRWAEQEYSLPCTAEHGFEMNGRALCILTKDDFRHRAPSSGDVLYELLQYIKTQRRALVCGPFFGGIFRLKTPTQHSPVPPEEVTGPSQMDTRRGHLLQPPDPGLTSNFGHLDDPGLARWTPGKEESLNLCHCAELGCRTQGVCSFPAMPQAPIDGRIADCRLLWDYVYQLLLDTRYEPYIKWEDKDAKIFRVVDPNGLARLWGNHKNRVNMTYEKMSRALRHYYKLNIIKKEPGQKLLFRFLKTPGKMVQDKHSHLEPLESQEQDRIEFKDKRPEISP
Conditions: protein: recombinant; tags: N-terminal GST; dsDNA, one strand shown. An outline of the steps: as §1

The target in a further test is ETV6 (Homo sapiens, UniProt P41212 1-452). Conditions: protein: recombinant; tags: N-terminal GST; dsDNA, one strand shown. An outline of the steps: as §1
Chain of ETV6 (P41212 whole entry): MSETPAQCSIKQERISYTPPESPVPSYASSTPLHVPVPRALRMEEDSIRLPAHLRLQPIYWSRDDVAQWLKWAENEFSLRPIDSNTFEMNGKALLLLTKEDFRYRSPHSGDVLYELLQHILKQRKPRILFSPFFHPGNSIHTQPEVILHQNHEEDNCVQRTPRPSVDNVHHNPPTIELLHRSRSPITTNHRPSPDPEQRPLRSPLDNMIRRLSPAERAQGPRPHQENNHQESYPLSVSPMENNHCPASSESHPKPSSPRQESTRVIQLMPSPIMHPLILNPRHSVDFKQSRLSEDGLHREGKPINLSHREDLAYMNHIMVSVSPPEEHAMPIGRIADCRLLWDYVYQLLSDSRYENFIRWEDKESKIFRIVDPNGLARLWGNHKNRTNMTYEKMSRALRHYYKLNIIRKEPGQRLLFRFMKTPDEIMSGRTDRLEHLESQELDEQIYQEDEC

Chain of HSF1 (Q00613 whole entry, the tested form may be a part): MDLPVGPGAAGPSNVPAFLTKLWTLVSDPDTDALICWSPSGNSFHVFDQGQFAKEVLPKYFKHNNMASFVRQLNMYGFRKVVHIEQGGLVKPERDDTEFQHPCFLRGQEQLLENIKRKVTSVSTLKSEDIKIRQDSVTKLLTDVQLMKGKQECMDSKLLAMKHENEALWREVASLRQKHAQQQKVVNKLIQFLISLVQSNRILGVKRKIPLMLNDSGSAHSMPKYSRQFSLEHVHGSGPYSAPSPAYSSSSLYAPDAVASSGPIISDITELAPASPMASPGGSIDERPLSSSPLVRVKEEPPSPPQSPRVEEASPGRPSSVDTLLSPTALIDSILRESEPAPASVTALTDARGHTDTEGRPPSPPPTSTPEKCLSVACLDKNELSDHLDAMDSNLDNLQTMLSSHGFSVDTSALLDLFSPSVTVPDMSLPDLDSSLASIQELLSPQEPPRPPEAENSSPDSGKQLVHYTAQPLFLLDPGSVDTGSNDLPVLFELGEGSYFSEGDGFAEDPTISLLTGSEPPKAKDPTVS
Chain of CRX (O43186 whole entry): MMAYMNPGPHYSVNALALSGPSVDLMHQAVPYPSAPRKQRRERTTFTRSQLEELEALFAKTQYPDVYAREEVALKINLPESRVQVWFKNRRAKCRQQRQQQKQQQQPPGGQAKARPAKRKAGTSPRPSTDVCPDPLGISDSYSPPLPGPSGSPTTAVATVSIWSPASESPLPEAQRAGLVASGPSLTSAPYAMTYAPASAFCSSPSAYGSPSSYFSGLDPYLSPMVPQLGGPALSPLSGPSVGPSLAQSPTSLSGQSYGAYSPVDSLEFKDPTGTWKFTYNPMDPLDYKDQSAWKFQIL

AGATCA: the binding signal with HSF1 was 1.21 fold enrichment (6-mer frequency, TF over GST control); with ETV2, 1.03 fold enrichment (6-mer frequency, TF over GST control); with CRX, 1.31 fold enrichment (6-mer frequency, TF over GST control).
Turning to GTCTGG, the binding signal is 1.06 fold enrichment (6-mer frequency, TF over GST control) in the test with HSF1 and 1.02 fold enrichment (6-mer frequency, TF over GST control) with ETV2.
For TCGAGT, the binding signal with ELK1 was 1.01 fold enrichment (6-mer frequency, TF over GST control); with GABPA, 1 fold enrichment (6-mer frequency, TF over GST control); with HSF1, 1.41 fold enrichment (6-mer frequency, TF over GST control); in the test with ETV3L, 1.06 fold enrichment (6-mer frequency, TF over GST control).
As to AGAATG, the binding signal with ELK1 is 1.01 fold enrichment (6-mer frequency, TF over GST control); with EHF it was 1.02 fold enrichment (6-mer frequency, TF over GST control); with SPI1, 1.01 fold enrichment (6-mer frequency, TF over GST control); in the test with ELK3, 1.01 fold enrichment (6-mer frequency, TF over GST control); with HSF1, 2.08 fold enrichment (6-mer frequency, TF over GST control); with ETV2, 1.01 fold enrichment (6-mer frequency, TF over GST control). In addition, the binding signal with ELF3 was 1.05 fold enrichment (6-mer frequency, TF over GST control); in the test with CRX it was 1.09 fold enrichment (6-mer frequency, TF over GST control).
For the sequence TCCAGA, the binding signal with HSF1 was 3.36 fold enrichment (6-mer frequency, TF over GST control); in the test with CRX it was 1.5 fold enrichment (6-mer frequency, TF over GST control).
Regarding AGAAAG, the binding signal in the test with HSF1 is 1.87 fold enrichment (6-mer frequency, TF over GST control); with CRX, 1.01 fold enrichment (6-mer frequency, TF over GST control).
With GAGATT, the binding signal in the test with HSF1 was 1.25 fold enrichment (6-mer frequency, TF over GST control); with CRX, 1.57 fold enrichment (6-mer frequency, TF over GST control).
AGAATC: the binding signal in the test with HSF1 was 1.74 fold enrichment (6-mer frequency, TF over GST control); with CRX, 1.21 fold enrichment (6-mer frequency, TF over GST control).
For TTTAGA, the binding signal was 1.05 fold enrichment (6-mer frequency, TF over GST control) with SPI1; 1.37 fold enrichment (6-mer frequency, TF over GST control) with HSF1; 1.12 fold enrichment (6-mer frequency, TF over GST control) with ETV2; 1.59 fold enrichment (6-mer frequency, TF over GST control) with CRX; 1.08 fold enrichment (6-mer frequency, TF over GST control) with ERF; 1.05 fold enrichment (6-mer frequency, TF over GST control) with ETV7. Further, the binding signal in the test with ETV6 is 1.04 fold enrichment (6-mer frequency, TF over GST control).
As for AGCATA, the binding signal with HSF1 was 1.04 fold enrichment (6-mer frequency, TF over GST control); with ELF3, 1.01 fold enrichment (6-mer frequency, TF over GST control); with ETV7, 1.01 fold enrichment (6-mer frequency, TF over GST control).
In the case of GGTTAA, the binding signal with HSF1 is 1.02 fold enrichment (6-mer frequency, TF over GST control); with ELF3, 1.03 fold enrichment (6-mer frequency, TF over GST control); with CRX, 1.31 fold enrichment (6-mer frequency, TF over GST control).
AGATTG: the binding signal is 1.01 fold enrichment (6-mer frequency, TF over GST control) in the test with HSF1 and 1.06 fold enrichment (6-mer frequency, TF over GST control) with CRX.
